According to the supplement of paper PMC7411054:
Counter-ions that a name gives are not always drawn.

Legend:
Test in all cases: phenotypically active (imaging signature differs from DMSO and reproducible) at any of 0.3-9 uM (binary (1 = active, 0 = inactive)); higher = active
Settings in all cases: treatment time: 24 h
[1] = test system: A549-ACTB-RAB5A
Method in brief: (§1)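 Fifteen reporter lines derived from A549, HepG2 and WPMY1 cells by gene editing, carrying BFP for segmentation plus GFP and RFP/FusionRed markers, were exposed to 0.3, 1, 3 or 9 µM for 24 h in four wells each and imaged live. Live-cell features from each well were normalised to solvent control wells. A well set counted as deviating when ≥3 of 4 wells lay beyond the 95th percentile of control Euclidean distances, and as reproducible when the median replicate Pearson correlation exceeded the 95th percentile of non-replicates. Phenotypic activity was assigned only when both criteria were met.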

[2] = test system: A549-CANX-COX4
Method in brief: as §1

[3] = test system: A549-GM130-SQSTM1
Method in brief: as §1

[4] = test system: A549-TP53BP1-CLTA
Method in brief: as §1

[5] = test system: A549-TUBA1B-RELA
Method in brief: as §1

[6] = test system: HepG2-ACTB-RAB5A
Method in brief: as §1

[7] = test system: HepG2-CANX-COX4
Method in brief: as §1

[8] = test system: HepG2-GM130-SQSTM1
Method in brief: as §1

[9] = test system: HepG2-TP53BP1-CLTA
Method in brief: as §1

[10] = test system: HepG2-TUBA1B-RELA
Method in brief: as §1

[11] = test system: WPMY1-ACTB-RAB5A
Method in brief: as §1

[12] = test system: WPMY1-CANX-COX4
Method in brief: as §1

[13] = test system: WPMY1-GM130-SQSTM1
Method in brief: as §1

[14] = test system: WPMY1-TP53BP1-CLTA
Method in brief: as §1

[15] = test system: WPMY1-TUBA1B-RELA
Method in brief: as §1

Measured: phenotypically active

CC1CCC(C(C)C)C(O)C1 [L-menthol]
inactive: [1] 0 | [2] 0 | [3] 0 | [4] 0 | [5] 0 | [6] 0 | [7] 0 | [8] 0 | [9] 0 | [10] 0 | [11] 0 | [12] 0 | [13] 0 | [14] 0 | [15] 0

NS(=O)(=O)c1cc2c(cc1Cl)NC(C1CC3C=CC1C3)NS2(=O)=O (stereo not given) [cyclothiazide]
inactive: [1] 0 | [2] 0 | [3] 0 | [4] 0 | [5] 0 | [6] 0 | [7] 0 | [8] 0 | [9] 0 | [10] 0 | [11] 0 | [12] 0 | [13] 0 | [14] 0 | [15] 0

Fc1ccc(-c2c3cccc(C(F)(F)F)c3nn2Cc2ccc(F)cc2Cl)cc1
inactive: [1] 0 | [2] 0 | [3] 0 | [4] 0 | [5] 0 | [6] 0 | [7] 0 | [8] 0 | [9] 0 | [10] 0 | [11] 0 | [12] 0 | [13] 0 | [14] 0 | [15] 0

CC(C)(C)NC[C@H](O)COc1nsnc1N1CCOCC1 [timolol]
inactive: [1] 0 | [2] 0 | [3] 0 | [4] 0 | [5] 0 | [6] 0 | [7] 0 | [8] 0 | [9] 0 | [10] 0 | [11] 0 | [12] 0 | [13] 0 | [14] 0 | [15] 0

CSc1ccc(C(=O)c2[nH]c(=O)[nH]c2C)cc1 [Enoximone]
inactive: [1] 0 | [2] 0 | [3] 0 | [4] 0 | [5] 0 | [6] 0 | [7] 0 | [8] 0 | [9] 0 | [10] 0 | [11] 0 | [12] 0 | [13] 0 | [14] 0 | [15] 0

CCCc1nc(C)c2c(C)nc3ccc(OC)nc3n12
inactive: [1] 0 | [2] 0 | [3] 0 | [4] 0 | [5] 0 | [6] 0 | [7] 0 | [8] 0 | [9] 0 | [10] 0 | [11] 0 | [12] 0 | [13] 0 | [14] 0 | [15] 0

CCOC(=O)C1=C(C)NC(=S)N[C@H]1c1cccc(O)c1 [Monastrol]
inactive: [1] 0 | [2] 0 | [3] 0 | [4] 0 | [5] 0 | [6] 0 | [7] 0 | [8] 0 | [9] 0 | [10] 0 | [11] 0 | [12] 0 | [13] 0 | [14] 0 | [15] 0

CCCCN1C[C@H](O)[C@@H](O)[C@H](O)[C@H]1CO [Miglustat hydrochloride]
inactive: [1] 0 | [2] 0 | [3] 0 | [4] 0 | [5] 0 | [6] 0 | [7] 0 | [8] 0 | [9] 0 | [10] 0 | [11] 0 | [12] 0 | [13] 0 | [14] 0 | [15] 0

C=CCc1ccccc1OC[C@@H](O)CNC(C)C [Alprenolol hydrochloride]
inactive: [1] 0 | [2] 0 | [3] 0 | [4] 0 | [5] 0 | [6] 0 | [7] 0 | [8] 0 | [9] 0 | [10] 0 | [11] 0 | [12] 0 | [13] 0 | [14] 0 | [15] 0

CCCCCCCCCCCCCCCCCCc1ccc(C(=O)/C=C/C(=O)O)cc1
inactive: [1] 0 | [2] 0 | [3] 0 | [4] 0 | [5] 0 | [6] 0 | [7] 0 | [8] 0 | [9] 0 | [10] 0 | [11] 0 | [12] 0 | [13] 0 | [14] 0 | [15] 0

CC(COc1ccccc1)N(CCCl)Cc1ccccc1 (stereo not given) [phenoxybenzamine]
inactive: [1] 0 | [2] 0 | [3] 0 | [4] 0 | [5] 0 | [6] 0 | [7] 0 | [8] 0 | [9] 0 | [10] 0 | [11] 0 | [12] 0 | [13] 0 | [14] 0 | [15] 0

COC(=O)c1ccc(N2CCN(C)CC2)c(NC(=O)c2cccc(OC)c2)c1
inactive: [1] 0 | [2] 0 | [3] 0 | [4] 0 | [5] 0 | [6] 0 | [7] 0 | [8] 0 | [9] 0 | [10] 0 | [11] 0 | [12] 0 | [13] 0 | [14] 0 | [15] 0
